Test in all cases: NCI-60 one-dose screen, 48 h (100 = growth as untreated, 0 = no growth, -100 = all killed)
What all share (settings): 10 µM unless noted

Assay [1] relates to HCT-15 colon.
For assay [2], the system named is HT29 colon.
Assay [3] deals with SNB-75 CNS.
In assay [4] the test system is SNB-19 CNS.
The test system of assay [5] is U251 CNS.
The test system of assay [6] is PC-3 prostate.
Assay [7] relates to SK-MEL-5 melanoma.
Assay [8] concerns UACC-62 melanoma.
Assay [9] relates to LOX IMVI melanoma.
Assay [10] relates to SK-MEL-28 melanoma.
The test system of assay [11] is SK-MEL-2 melanoma.
Assay [12] relates to EKVX NSCLC.
Assay [13] concerns SN12C renal.
In assay [14] the test system is UO-31 renal.
For assay [15], the system named is TK-10 renal.
Assay [16] relates to ACHN renal.
The subject of assay [17] is CAKI-1 renal.
Assay [18] relates to A498 renal.
Assay [19] has as its system CCRF-CEM leukemia.
The subject of assay [20] is MOLT-4 leukemia.

Compounds without any hit were thinned out: in the full panel of roughly 83,000, 20% have a hit.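 Assay: single dose, 48 h. Readout: percent growth (0 = no net growth; negative = cell death). Active: <10.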 Values without a mark were called inactive. The source made the active and inactive calls.

Turning to `O=C(/C=C/c1cccc(Br)c1)c1cccc(OCCCCOc2cccc(C(=O)/C=C/c3cccc(Br)c3)c2)c1`, the growth in [1] is 108%; in assay [2], 117%; in assay [3] it was 96.8%; in [4], 94.3%; in assay [5], 105%; in assay [6], 104%. Moreover, the growth in [7] is 99.4%; in assay [8] it was 98.3%; in [9], 96.6%; in [10], 110%; in [11] it was 104%; in [12], 101%. The growth in assay [13] was 99.7%; in assay [14] it was 91.4%; in [15], 115%; in assay [16], 101%; in assay [17], 100%; in [18] it was 113%. The growth in assay [19] was 105%; in assay [20], 90.4%.

As to `CC(C)(C)OC(=O)Nc1ccc(-c2cccc(Oc3ccc4nnc(Cl)n4n3)c2)cc1`, the growth in assay [1] is 65%; in assay [2] it was 84.7%; in assay [3], 126%; in [4] it was 94.9%; in assay [5], 91.2%; in assay [6], 51.1%. Further, the growth in [7] is 19.5%; in [8], 63.6%; in assay [9], 82.9%; in [10] it was 96.9%; in [11], 65.8%; in [12], 86.7%. The growth in [13] is 78.7%; in [14], 67.6%; in assay [15], 71.1%; in assay [16], 88%; in assay [17], 83.6%; in [18] it was 70.1%. The growth was 60.4% in [19] and 46.3% in assay [20].

As for `NC(=O)c1c(NC(=O)c2ccc(C(F)(F)F)cc2)sc2c1CCC(=O)C2`, the growth in assay [1] was -21.2% (active); in assay [2] it was 0.0943% (active); in assay [3], -7.54% (active); in assay [4], 16.3%; in assay [5] it was 7.99% (active); in assay [6], -6.96% (active). Also, the growth in assay [7] is -27.2% (active); in [8], -24.9% (active); in [9] it was -37.2% (active); in assay [10], 4.03% (active); in assay [11], 51.3%; in assay [12] it was 24.8%. The growth in assay [13] was 12.4%; in [14] it was -86.4% (active); in assay [15], 17%; in [16], -47.1% (active); in assay [17], -24.3% (active); in [18], 89.4%. In addition, the growth in [19] was -4.99% (active); in assay [20], 4.59% (active).

As for `C/C(=N\NC(N)=S)c1nnn(-c2ccc([N+](=O)[O-])cc2)c1C`, the growth was 86.9% in assay [1]; 104% in assay [2]; 87.3% in [3]; 95.6% in assay [4]; 98.1% in assay [5]; 90.8% in assay [6]. In addition, the growth was 100% in [7]; 98.4% in assay [8]; 94.9% in [9]; 104% in assay [10]; 110% in assay [11]; 62.4% in [12]. Also, the growth is 94.5% in assay [13]; 70.5% in [14]; 98.7% in assay [15]; 97% in assay [16]; 90.8% in [17]; 94% in [18]. Moreover, the growth in assay [19] was 101%; in [20] it was 105%.

Take `CN1c2ccccc2Sc2cc(/C=N/Nc3ccnc4cc(Cl)ccc34)ccc21`: the growth is 50.2% in assay [1]; 76.5% in assay [2]; 104% in assay [3]; 94.8% in assay [4]; 80.7% in [5]; 88.6% in assay [6]. Further, the growth in assay [7] was 94.7%; in assay [8] it was 101%; in assay [9], 47.7%; in assay [10], 103%; in assay [11], 98.3%; in [12], 94.2%. Further, the growth in assay [13] was 95.7%; in assay [14], 84%; in assay [15], 115%; in [16], 109%; in assay [17], 103%; in [18], 131%. For the same compound, the growth in assay [19] was 56.2%; in assay [20] it was 82.4%.

On to `CCNCCOc1ccc(/C(=C(/CC)c2ccc(Cl)cc2)c2ccc(OCCCN(C)C)cc2)cc1`, for which the growth in assay [1] was -84.8% (active); in assay [2] it was -36.4% (active); in assay [3] it was -71.1% (active); in [4], -86% (active); in assay [5], -70.7% (active); in [6], -56.4% (active). In addition, the growth in assay [7] is -95.2% (active); in [8] it was -90% (active); in assay [9], -89.2% (active); in [10] it was -94.3% (active); in assay [11], -84% (active); in assay [12], -84.4% (active). The growth was -85.6% (active) in [13]; -95.6% (active) in assay [14]; -89.8% (active) in [15]; -98% (active) in assay [16]; -75.1% (active) in [17]; -86.3% (active) in [18]. Besides, the growth in [19] is -37.5% (active); in assay [20], -62.6% (active).

For the compound `CCc1nnc(NC(=O)c2cc(-c3ccc(Cl)cc3Cl)oc2C)s1`, the growth was 70.5% in assay [1]; 89.7% in [2]; 94% in [3]; 79.7% in assay [4]; 29.5% in assay [5]; 82.7% in [6]. Besides, the growth in [7] is 97.8%; in assay [8], 73.2%; in assay [9] it was 74.4%; in assay [10], 102%; in assay [11], 108%; in [12], 99.4%. Further, the growth in assay [13] is 83.7%; in assay [14], 85.1%; in assay [15] it was 114%; in assay [16], 50.9%; in [17] it was 80.9%; in [18], 97.4%. The growth in assay [19] is 97.6%; in assay [20], 99.3%.

The values are drawn from PubChem BioAssay (NCI).
